PubChem BioAssay (NCI)
Where “and” joins values, the source holds several entries; their conditions need not be identical. Equal values may be shown once. About 83,000 compounds went through this panel and 20% of them were active in at least one assay; those are over-represented in the sample as a whole.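 Treatment: one concentration, 48 hours, 96-well format. Scoring: percent growth, with anything below 10 considered active.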

Key:
Assay in all cases: NCI-60 one-dose screen, 48 h (100 = growth as untreated, 0 = no growth, -100 = all killed)
Settings in all cases: 10 µM unless noted
HCT-15 colon = system: HCT-15 colon
HT29 colon = system: HT29 colon
SNB-75 CNS = system: SNB-75 CNS
SNB-19 CNS = system: SNB-19 CNS
U251 CNS = system: U251 CNS
PC-3 prostate = system: PC-3 prostate
SK-MEL-5 melanoma = system: SK-MEL-5 melanoma
UACC-62 melanoma = system: UACC-62 melanoma
LOX IMVI melanoma = system: LOX IMVI melanoma
SK-MEL-28 melanoma = system: SK-MEL-28 melanoma
SK-MEL-2 melanoma = system: SK-MEL-2 melanoma
EKVX NSCLC = system: EKVX NSCLC
UO-31 renal = system: UO-31 renal
TK-10 renal = system: TK-10 renal
CAKI-1 renal = system: CAKI-1 renal
A498 renal = system: A498 renal
HL-60(TB) leukemia = system: HL-60(TB) leukemia
ACHN renal = system: ACHN renal
CCRF-CEM leukemia = system: CCRF-CEM leukemia
SN12C renal = system: SN12C renal

Measured: growth

O=c1[nH]c(=O)[nH]c(=O)[nH]1
inactive: HCT-15 colon 160% | HT29 colon 115% | SNB-75 CNS 103% | SNB-19 CNS 98.1% | U251 CNS 132% | PC-3 prostate 148% | SK-MEL-5 melanoma 107% | UACC-62 melanoma 113% | LOX IMVI melanoma 129% | SK-MEL-28 melanoma 135% | SK-MEL-2 melanoma 66.7% | EKVX NSCLC 110% | UO-31 renal 95.3% | TK-10 renal 140% | CAKI-1 renal 92.7% | A498 renal 129% | HL-60(TB) leukemia 88.8%

COC(=O)C1=CCCN(C)C1
inactive: HCT-15 colon 106% and 100% | HT29 colon 106% and 104% | SNB-75 CNS 103% and 90.3% | SNB-19 CNS 106% and 109% | U251 CNS 107% | PC-3 prostate 92.9% | SK-MEL-5 melanoma 102% | UACC-62 melanoma 111% and 101% | LOX IMVI melanoma 98.3% and 99.8% | SK-MEL-28 melanoma 110% and 108% | SK-MEL-2 melanoma 106% and 30.5% | EKVX NSCLC 97.8% and 98.7% | UO-31 renal 80.4% and 94% | TK-10 renal 106% and 103% | ACHN renal 96.9% | CAKI-1 renal 93.7% and 102% | A498 renal 97.8% and 112% | HL-60(TB) leukemia 108% and 122% | CCRF-CEM leukemia 102%

Oc1ccccc1C=NCCN=Cc1ccccc1O
inactive: HCT-15 colon 104% | HT29 colon 108% | SNB-75 CNS 97.6% | SNB-19 CNS 98% | U251 CNS 91.6% | PC-3 prostate 95.1% | SK-MEL-5 melanoma 99.5% | UACC-62 melanoma 98.8% | LOX IMVI melanoma 95.6% | SK-MEL-28 melanoma 103% | SK-MEL-2 melanoma 106% | UO-31 renal 92.3% | ACHN renal 103% | CAKI-1 renal 102% | A498 renal 77.9% | CCRF-CEM leukemia 90%

C[N+]1(C)CCCC1c1cccnc1 (stereo not given)
inactive: HCT-15 colon 104% | HT29 colon 102% | SNB-75 CNS 98% | SNB-19 CNS 105% | U251 CNS 94% | PC-3 prostate 97.6% | SK-MEL-5 melanoma 95.4% | UACC-62 melanoma 102% | LOX IMVI melanoma 100% | SK-MEL-28 melanoma 114% | SK-MEL-2 melanoma 112% | SN12C renal 99.8% | UO-31 renal 99.7% | TK-10 renal 111% | ACHN renal 114% | CAKI-1 renal 98.2% | HL-60(TB) leukemia 117% | CCRF-CEM leukemia 97.6%

O=C1NC(=O)C(=Cc2ccccc2)C(=O)N1
inactive: HCT-15 colon 98.6% and 106% | HT29 colon 105% and 99% | SNB-75 CNS 105% and 96.5% | SNB-19 CNS 106% | U251 CNS 97.4% and 92.2% | PC-3 prostate 81% and 96.2% | SK-MEL-5 melanoma 109% and 100% | UACC-62 melanoma 90.3% and 105% | LOX IMVI melanoma 94% and 97.1% | SK-MEL-28 melanoma 104% and 115% | SK-MEL-2 melanoma 106% and 114% | EKVX NSCLC 98.4% and 101% | UO-31 renal 93.5% | TK-10 renal 106% and 102% | CAKI-1 renal 84.2% and 103% | A498 renal 128% and 94.2% | HL-60(TB) leukemia 68.3% and 105% | CCRF-CEM leukemia 90.7% and 107%

C[C@]12CC[C@H]3[C@@H](CC=C4c5nc(N)sc5CC[C@@]43C)[C@@H]1CC[C@@H]2O
inactive: HCT-15 colon 98.4% | HT29 colon 95.5% | SNB-75 CNS 89.9% | SNB-19 CNS 99.2% | U251 CNS 97.4% | PC-3 prostate 98.5% | SK-MEL-5 melanoma 98.5% | UACC-62 melanoma 87.8% | LOX IMVI melanoma 104% | SK-MEL-28 melanoma 113% | SK-MEL-2 melanoma 98% | EKVX NSCLC 101% | UO-31 renal 96.3% | TK-10 renal 102% | ACHN renal 106% | CAKI-1 renal 91.7% | A498 renal 86% | CCRF-CEM leukemia 91.2%

Nc1ccc(S(=O)(=O)F)cc1
inactive: HCT-15 colon 107% | HT29 colon 103% | SNB-75 CNS 99.5% | SNB-19 CNS 105% | U251 CNS 105% | PC-3 prostate 105% | SK-MEL-5 melanoma 106% | UACC-62 melanoma 105% | LOX IMVI melanoma 99.4% | SK-MEL-28 melanoma 114% | EKVX NSCLC 112% | SN12C renal 105% | UO-31 renal 86.3% | TK-10 renal 92.7% | ACHN renal 109% | CAKI-1 renal 101% | A498 renal 94.8% | HL-60(TB) leukemia 91.9%

O=C(NC1=NCC[Se]1)c1ccccc1O
inactive: HCT-15 colon 82% | HT29 colon 92.1% | SNB-75 CNS 67.3% | SNB-19 CNS 68.5% | U251 CNS 44% | PC-3 prostate 54.9% | SK-MEL-5 melanoma 80.9% | UACC-62 melanoma 76.2% | LOX IMVI melanoma 42.9% | SK-MEL-28 melanoma 61.3% | SK-MEL-2 melanoma 83% | EKVX NSCLC 73% | UO-31 renal 17.8% | TK-10 renal 56.7% | ACHN renal 79.8% | CAKI-1 renal 50.8% | A498 renal 88.5% | HL-60(TB) leukemia 58.8% | CCRF-CEM leukemia 21.8%

COc1cc(C=C2C(=O)NC(=O)NC2=O)ccc1O
inactive: HCT-15 colon 103% | HT29 colon 99.2% | SNB-75 CNS 96% | SNB-19 CNS 96.7% | U251 CNS 98.7% | PC-3 prostate 103% | SK-MEL-5 melanoma 109% | UACC-62 melanoma 92.7% | LOX IMVI melanoma 102% | SK-MEL-28 melanoma 131% | EKVX NSCLC 153% | SN12C renal 96.5% | UO-31 renal 94.4% | TK-10 renal 127% | ACHN renal 101% | A498 renal 69% | HL-60(TB) leukemia 95.6% | CCRF-CEM leukemia 113%

N#Cc1ccc(Cl)cc1
inactive: HCT-15 colon 110% | HT29 colon 84.4% | SNB-75 CNS 101% | SNB-19 CNS 108% | U251 CNS 105% | PC-3 prostate 129% | SK-MEL-5 melanoma 106% | UACC-62 melanoma 104% | LOX IMVI melanoma 106% | SK-MEL-28 melanoma 117% | EKVX NSCLC 117% | UO-31 renal 94.6% | TK-10 renal 60.3% | CAKI-1 renal 111% | A498 renal 134% | HL-60(TB) leukemia 83.9% | CCRF-CEM leukemia 99.5%

CCCCS(=O)(=O)Cl
inactive: HCT-15 colon 108% | HT29 colon 113% | SNB-75 CNS 93.5% | SNB-19 CNS 110% | U251 CNS 105% | PC-3 prostate 89.6% | SK-MEL-5 melanoma 98.2% | UACC-62 melanoma 106% | LOX IMVI melanoma 99.9% | SK-MEL-28 melanoma 107% | SK-MEL-2 melanoma 106% | EKVX NSCLC 94.8% | UO-31 renal 100% | TK-10 renal 103% | ACHN renal 110% | CAKI-1 renal 100% | A498 renal 97.9% | HL-60(TB) leukemia 105% | CCRF-CEM leukemia 103%

COc1ccc2c(c1)C1(C)CCN(C)CC(C1)C2O (stereo not given)
inactive: HCT-15 colon 97.6% | HT29 colon 98.5% | SNB-75 CNS 84.2% | SNB-19 CNS 103% | U251 CNS 99.3% | PC-3 prostate 88.6% | SK-MEL-5 melanoma 99.5% | UACC-62 melanoma 108% | LOX IMVI melanoma 98.4% | SK-MEL-28 melanoma 108% | SK-MEL-2 melanoma 105% | SN12C renal 99.3% | UO-31 renal 86.9% | TK-10 renal 95% | ACHN renal 104% | CAKI-1 renal 119% | A498 renal 99.5% | HL-60(TB) leukemia 89.1% | CCRF-CEM leukemia 94.3%

N#CCC(=O)c1ccccc1
inactive: HCT-15 colon 99.8% | HT29 colon 110% | SNB-75 CNS 84.3% | SNB-19 CNS 111% | U251 CNS 101% | PC-3 prostate 95.2% | SK-MEL-5 melanoma 104% | UACC-62 melanoma 107% | LOX IMVI melanoma 103% | SK-MEL-28 melanoma 114% | SK-MEL-2 melanoma 114% | EKVX NSCLC 99% | UO-31 renal 79% | CAKI-1 renal 101% | A498 renal 117% | HL-60(TB) leukemia 98.4% | CCRF-CEM leukemia 110%

Cc1cc(N)ccc1N
inactive: HCT-15 colon 105% | HT29 colon 109% | SNB-75 CNS 92.3% | SNB-19 CNS 102% | U251 CNS 93.2% | PC-3 prostate 87.6% | SK-MEL-5 melanoma 97.2% | UACC-62 melanoma 103% | LOX IMVI melanoma 98.3% | SK-MEL-28 melanoma 107% | SK-MEL-2 melanoma 104% | SN12C renal 95.7% | UO-31 renal 88.7% | TK-10 renal 126% | ACHN renal 97% | CAKI-1 renal 97.9% | A498 renal 79.2% | HL-60(TB) leukemia 100% | CCRF-CEM leukemia 69.3%

O=S(OO)c1cc(Cl)c(O)c(Cl)c1 (stereo not given)
inactive: HCT-15 colon 99.2% | HT29 colon 113% | SNB-75 CNS 78.5% | SNB-19 CNS 104% | U251 CNS 94% | PC-3 prostate 94.7% | SK-MEL-5 melanoma 104% | UACC-62 melanoma 101% | LOX IMVI melanoma 96.4% | SK-MEL-28 melanoma 98.9% | SK-MEL-2 melanoma 110% | SN12C renal 101% | UO-31 renal 84.2% | TK-10 renal 100% | CAKI-1 renal 91.3% | A498 renal 82.5% | HL-60(TB) leukemia 103% | CCRF-CEM leukemia 91%
